# Laboratory results: article PMC7862700, “An all-to-all approach to the identification of sequence-specific readers for epigenetic DNA modifications on cytosine”
# Key:
# Assay in all cases: DAPPL (digital affinity profiling via proximity ligation, sequencing); 10 mM Tris-HCl pH 7.5, 50 mM NaCl, 1 mM DTT, 4% glycerol, room temperature, 30 min; GST-TFs on glutathione beads, 16-mer random dsDNA library, 0.1% formaldehyde crosslink after washing; high values mean tight binding
# FLI1 = molecular target: T1, FLI1 (Homo sapiens, UniProt Q01543 1-452); details: protein: recombinant; tags: N-terminal GST; dsDNA, one strand shown
# T1 sequence: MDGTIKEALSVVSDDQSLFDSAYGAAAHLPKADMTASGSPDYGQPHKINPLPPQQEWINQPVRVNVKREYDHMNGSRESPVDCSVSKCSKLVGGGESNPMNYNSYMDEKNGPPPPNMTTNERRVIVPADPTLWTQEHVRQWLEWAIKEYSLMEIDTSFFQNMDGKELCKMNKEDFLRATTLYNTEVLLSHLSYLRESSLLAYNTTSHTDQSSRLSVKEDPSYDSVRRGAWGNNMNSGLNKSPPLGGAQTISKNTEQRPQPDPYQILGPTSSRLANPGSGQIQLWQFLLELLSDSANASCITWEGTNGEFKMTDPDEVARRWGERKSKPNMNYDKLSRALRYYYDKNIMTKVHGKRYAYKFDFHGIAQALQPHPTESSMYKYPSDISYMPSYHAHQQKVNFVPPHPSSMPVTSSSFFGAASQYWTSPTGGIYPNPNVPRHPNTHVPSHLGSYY
# In short: (§1)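 After expression in yeast as GST fusions, human transcription factors were bound to glutathione beads, DNA-barcoded and mixed with a tag-only sample. The pools were incubated with 200 nmole of a 16-mer random double-stranded DNA library in Tris/NaCl/DTT/glycerol buffer (30 min, room temperature), washed and crosslinked with 0.1% formaldehyde. Proximity ligation with BsaI/T4 ligase ran for 1 h at 37 °C, before PCR amplification and sequencing on an Illumina NextSeq500. Binding signal is a hexamer's read frequency for a factor divided by its frequency for the tag-only sample.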
# ELK1 = molecular target: T2, ELK1 (Homo sapiens, UniProt P19419 1-428); details: protein: recombinant; tags: N-terminal GST; dsDNA, one strand shown
# T2 sequence: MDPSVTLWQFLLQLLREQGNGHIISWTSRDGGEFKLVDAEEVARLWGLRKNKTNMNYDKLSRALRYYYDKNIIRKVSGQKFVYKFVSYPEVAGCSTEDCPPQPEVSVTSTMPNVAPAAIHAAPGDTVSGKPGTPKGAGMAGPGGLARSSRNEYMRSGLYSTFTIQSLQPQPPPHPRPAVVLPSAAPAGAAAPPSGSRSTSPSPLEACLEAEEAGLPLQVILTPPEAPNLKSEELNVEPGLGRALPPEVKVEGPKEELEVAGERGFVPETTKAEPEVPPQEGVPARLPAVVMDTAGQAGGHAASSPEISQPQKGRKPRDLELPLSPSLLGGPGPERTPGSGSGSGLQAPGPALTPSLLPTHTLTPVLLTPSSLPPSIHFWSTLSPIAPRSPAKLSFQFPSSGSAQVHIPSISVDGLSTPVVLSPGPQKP
# In short: as §1
# GABPA = molecular target: T3, GABPA (Homo sapiens, UniProt Q06546 1-454); details: protein: recombinant; tags: N-terminal GST; dsDNA, one strand shown
# T3 sequence: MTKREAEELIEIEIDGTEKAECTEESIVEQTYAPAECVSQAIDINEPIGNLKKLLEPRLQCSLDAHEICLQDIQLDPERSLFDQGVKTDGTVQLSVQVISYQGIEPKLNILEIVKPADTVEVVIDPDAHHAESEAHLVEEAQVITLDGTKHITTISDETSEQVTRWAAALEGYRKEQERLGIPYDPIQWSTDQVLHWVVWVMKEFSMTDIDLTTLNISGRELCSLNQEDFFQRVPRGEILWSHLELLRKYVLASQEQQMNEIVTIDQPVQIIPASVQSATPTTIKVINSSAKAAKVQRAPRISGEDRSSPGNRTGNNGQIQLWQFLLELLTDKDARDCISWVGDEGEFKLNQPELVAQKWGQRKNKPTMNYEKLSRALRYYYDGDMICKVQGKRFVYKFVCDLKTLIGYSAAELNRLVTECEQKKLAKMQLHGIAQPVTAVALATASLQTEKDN
# In short: as §1
# ERG = molecular target: T4, ERG (Homo sapiens, UniProt P11308 1-479); details: protein: recombinant; tags: N-terminal GST; dsDNA, one strand shown
# T4 sequence: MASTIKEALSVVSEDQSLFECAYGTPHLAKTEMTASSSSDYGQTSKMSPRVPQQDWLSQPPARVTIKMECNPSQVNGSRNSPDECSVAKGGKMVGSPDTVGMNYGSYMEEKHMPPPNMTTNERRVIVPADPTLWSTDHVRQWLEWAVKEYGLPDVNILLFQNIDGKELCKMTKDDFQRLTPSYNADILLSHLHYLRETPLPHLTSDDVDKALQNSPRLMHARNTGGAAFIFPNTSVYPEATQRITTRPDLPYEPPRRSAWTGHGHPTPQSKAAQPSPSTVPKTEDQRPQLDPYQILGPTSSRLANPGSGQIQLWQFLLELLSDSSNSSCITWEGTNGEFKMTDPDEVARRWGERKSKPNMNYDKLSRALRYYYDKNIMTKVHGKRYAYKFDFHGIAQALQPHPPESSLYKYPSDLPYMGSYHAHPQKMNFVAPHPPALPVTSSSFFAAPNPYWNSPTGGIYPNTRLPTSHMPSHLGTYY
# In short: as §1
# ELF1 = ELF1 (Homo sapiens, UniProt P32519 1-619); details: protein: recombinant; tags: N-terminal GST; dsDNA, one strand shown
# ELF1, sequence (P32519 whole entry): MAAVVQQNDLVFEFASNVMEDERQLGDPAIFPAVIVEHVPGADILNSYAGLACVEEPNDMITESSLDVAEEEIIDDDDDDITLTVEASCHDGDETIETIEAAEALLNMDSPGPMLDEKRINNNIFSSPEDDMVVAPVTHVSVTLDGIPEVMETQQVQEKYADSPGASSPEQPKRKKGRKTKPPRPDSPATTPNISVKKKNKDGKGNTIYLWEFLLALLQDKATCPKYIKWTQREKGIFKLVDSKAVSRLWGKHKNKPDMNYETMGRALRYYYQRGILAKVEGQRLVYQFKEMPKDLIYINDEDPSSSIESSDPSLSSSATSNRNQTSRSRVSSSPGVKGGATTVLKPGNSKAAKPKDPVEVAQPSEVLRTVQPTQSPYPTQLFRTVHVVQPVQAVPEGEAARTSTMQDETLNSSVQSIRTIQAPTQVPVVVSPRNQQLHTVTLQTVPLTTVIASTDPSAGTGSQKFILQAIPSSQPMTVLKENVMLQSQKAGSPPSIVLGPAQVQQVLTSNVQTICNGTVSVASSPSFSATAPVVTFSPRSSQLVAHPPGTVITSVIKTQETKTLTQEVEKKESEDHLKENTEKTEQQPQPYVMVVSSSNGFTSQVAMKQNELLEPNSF
# In short: as §1
# EHF = molecular target: T5, EHF (Homo sapiens, UniProt Q9NZC4 1-300); details: protein: recombinant; tags: N-terminal GST; dsDNA, one strand shown
# T5 sequence: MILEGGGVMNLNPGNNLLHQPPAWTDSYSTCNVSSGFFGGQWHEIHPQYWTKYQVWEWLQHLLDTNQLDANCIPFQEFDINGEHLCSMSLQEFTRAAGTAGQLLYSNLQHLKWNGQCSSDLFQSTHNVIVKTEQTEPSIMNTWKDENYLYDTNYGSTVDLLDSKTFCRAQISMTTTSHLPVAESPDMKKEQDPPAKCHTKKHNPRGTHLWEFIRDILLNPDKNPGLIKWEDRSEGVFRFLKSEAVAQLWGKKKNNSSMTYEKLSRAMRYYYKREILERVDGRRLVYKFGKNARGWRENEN
# In short: as §1
# SPI1 = SPI1 (Homo sapiens, UniProt P17947 1-270); details: protein: recombinant; tags: N-terminal GST; dsDNA, one strand shown
# In short: as §1
# SPIB = SPIB (Homo sapiens, UniProt Q01892 1-262); details: protein: recombinant; tags: N-terminal GST; dsDNA, one strand shown
# SPIB, sequence (Q01892 whole entry): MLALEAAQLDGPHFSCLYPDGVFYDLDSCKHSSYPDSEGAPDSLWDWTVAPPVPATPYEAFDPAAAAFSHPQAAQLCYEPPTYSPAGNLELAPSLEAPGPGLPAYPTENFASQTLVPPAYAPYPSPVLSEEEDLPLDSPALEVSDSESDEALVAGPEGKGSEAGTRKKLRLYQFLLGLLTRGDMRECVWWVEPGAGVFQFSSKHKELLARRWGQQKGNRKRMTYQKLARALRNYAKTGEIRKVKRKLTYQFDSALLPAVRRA
# In short: as §1
# ELK3 = molecular target: T6, ELK3 (Homo sapiens, UniProt P41970 1-407); details: protein: recombinant; tags: N-terminal GST; dsDNA, one strand shown
# T6 sequence: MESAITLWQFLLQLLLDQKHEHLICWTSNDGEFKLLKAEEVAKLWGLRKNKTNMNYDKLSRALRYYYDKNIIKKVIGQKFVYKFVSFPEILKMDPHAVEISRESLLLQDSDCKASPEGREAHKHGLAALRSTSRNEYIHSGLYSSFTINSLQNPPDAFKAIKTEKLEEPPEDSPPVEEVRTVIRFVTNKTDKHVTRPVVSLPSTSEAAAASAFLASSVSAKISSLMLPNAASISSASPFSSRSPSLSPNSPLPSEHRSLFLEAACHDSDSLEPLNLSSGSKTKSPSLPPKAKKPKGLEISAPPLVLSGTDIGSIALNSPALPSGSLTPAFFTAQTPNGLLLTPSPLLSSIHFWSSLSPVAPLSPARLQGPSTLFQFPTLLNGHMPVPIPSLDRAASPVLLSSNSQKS
# In short: as §1
# FEV = molecular target: T7, FEV (Homo sapiens, UniProt Q99581 1-238); details: protein: recombinant; tags: N-terminal GST; dsDNA, one strand shown
# T7 sequence: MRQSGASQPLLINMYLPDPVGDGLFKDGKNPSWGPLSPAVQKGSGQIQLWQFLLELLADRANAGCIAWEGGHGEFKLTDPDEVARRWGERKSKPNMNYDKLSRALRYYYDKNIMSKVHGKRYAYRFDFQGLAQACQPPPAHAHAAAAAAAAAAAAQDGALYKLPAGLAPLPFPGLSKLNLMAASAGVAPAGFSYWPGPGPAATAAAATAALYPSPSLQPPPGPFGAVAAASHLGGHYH
# In short: as §1
# ETV5 = ETV5 (Homo sapiens, UniProt P41161 1-510); details: protein: recombinant; tags: N-terminal GST; dsDNA, one strand shown
# ETV5, sequence (P41161 whole entry): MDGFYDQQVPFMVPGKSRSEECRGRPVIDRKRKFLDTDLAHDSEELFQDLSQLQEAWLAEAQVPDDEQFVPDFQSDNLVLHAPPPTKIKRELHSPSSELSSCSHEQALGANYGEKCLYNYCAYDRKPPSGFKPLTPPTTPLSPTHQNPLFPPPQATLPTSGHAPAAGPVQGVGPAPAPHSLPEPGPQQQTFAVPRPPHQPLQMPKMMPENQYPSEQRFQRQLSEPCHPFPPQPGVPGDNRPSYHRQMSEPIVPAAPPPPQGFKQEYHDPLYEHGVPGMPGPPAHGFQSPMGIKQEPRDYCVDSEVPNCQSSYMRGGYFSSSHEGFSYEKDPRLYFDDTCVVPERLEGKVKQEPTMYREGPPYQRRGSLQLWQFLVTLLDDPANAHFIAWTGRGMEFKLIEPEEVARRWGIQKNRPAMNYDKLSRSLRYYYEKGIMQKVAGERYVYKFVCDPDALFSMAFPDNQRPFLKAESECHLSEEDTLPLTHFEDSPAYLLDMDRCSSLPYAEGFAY
# In short: as §1
# HSF1 = HSF1 (Homo sapiens, UniProt Q00613 1-529); details: protein: recombinant; tags: N-terminal GST; chain copies: 3; dsDNA, one strand shown
# HSF1, sequence (Q00613 whole entry): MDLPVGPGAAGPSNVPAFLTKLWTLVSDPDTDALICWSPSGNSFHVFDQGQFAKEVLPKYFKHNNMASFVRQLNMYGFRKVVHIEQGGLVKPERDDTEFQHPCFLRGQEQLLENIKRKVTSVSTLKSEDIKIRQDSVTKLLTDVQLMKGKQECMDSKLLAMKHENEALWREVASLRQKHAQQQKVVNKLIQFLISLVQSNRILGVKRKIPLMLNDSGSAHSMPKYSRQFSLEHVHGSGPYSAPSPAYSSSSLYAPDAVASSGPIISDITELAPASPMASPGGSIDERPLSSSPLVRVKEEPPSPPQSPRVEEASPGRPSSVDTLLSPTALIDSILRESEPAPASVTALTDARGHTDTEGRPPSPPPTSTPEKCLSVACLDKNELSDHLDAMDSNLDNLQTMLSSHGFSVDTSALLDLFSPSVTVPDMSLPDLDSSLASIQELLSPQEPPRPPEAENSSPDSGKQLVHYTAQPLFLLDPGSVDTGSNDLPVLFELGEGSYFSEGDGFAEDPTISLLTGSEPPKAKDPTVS
# In short: as §1
# SPIC = molecular target: T8, SPIC (Homo sapiens, UniProt Q8N5J4 1-248); details: protein: recombinant; tags: N-terminal GST; dsDNA, one strand shown
# T8 sequence: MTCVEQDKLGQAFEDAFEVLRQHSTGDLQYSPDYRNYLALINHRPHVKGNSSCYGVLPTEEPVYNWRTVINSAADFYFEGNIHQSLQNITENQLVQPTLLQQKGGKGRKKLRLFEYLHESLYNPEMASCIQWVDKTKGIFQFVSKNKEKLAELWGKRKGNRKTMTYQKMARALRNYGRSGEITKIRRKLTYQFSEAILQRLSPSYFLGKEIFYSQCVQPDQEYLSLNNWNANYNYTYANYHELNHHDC
# In short: as §1
# ELF4 = ELF4 (Homo sapiens, UniProt Q99607 1-663); details: protein: recombinant; tags: N-terminal GST; dsDNA, one strand shown
# ELF4, sequence (Q99607 whole entry): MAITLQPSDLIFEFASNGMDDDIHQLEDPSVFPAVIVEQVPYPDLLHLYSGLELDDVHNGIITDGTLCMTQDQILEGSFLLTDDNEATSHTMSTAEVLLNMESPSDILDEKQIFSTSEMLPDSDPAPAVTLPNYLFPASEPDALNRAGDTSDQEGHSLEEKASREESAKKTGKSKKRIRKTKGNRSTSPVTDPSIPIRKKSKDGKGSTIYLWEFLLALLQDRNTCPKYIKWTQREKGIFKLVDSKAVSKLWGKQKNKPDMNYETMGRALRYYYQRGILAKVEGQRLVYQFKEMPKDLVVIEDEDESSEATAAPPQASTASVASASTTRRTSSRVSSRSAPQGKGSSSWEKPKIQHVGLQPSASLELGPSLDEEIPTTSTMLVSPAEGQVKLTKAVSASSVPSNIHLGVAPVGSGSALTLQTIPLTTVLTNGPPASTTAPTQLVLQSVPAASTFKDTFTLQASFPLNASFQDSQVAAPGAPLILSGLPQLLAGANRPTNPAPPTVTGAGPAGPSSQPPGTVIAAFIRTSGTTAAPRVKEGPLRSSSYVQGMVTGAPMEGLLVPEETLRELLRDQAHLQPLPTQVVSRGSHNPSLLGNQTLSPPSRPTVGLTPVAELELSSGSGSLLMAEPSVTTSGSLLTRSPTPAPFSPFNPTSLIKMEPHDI
# In short: as §1
# ELF3 = molecular target: T9, ELF3 (Homo sapiens, UniProt P78545 1-371); details: protein: recombinant; tags: N-terminal GST; dsDNA, one strand shown
# T9 sequence: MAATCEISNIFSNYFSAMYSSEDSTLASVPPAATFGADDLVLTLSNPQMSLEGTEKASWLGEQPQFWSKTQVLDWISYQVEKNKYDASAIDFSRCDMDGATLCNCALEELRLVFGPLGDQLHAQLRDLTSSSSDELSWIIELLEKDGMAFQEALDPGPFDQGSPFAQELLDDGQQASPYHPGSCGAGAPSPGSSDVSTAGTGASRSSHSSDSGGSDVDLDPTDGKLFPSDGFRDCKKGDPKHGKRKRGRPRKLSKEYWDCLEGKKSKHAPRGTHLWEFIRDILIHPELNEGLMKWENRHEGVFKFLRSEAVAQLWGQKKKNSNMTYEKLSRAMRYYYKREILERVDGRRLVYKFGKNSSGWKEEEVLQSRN
# In short: as §1
# CRX = CRX (Homo sapiens, UniProt O43186 1-299); details: protein: recombinant; tags: N-terminal GST; dsDNA, one strand shown
# CRX, sequence (O43186 whole entry): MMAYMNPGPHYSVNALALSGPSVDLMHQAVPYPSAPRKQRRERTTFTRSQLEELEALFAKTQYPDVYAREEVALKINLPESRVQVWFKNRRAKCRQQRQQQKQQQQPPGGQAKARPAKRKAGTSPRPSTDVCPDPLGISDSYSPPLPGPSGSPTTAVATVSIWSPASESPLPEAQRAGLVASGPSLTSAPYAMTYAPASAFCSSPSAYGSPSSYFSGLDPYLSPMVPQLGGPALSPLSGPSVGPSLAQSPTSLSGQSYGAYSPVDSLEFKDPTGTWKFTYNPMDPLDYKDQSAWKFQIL
# In short: as §1
# ETV1 = ETV1 (Homo sapiens, UniProt P50549 1-477); details: protein: recombinant; tags: N-terminal GST; dsDNA, one strand shown
# ETV1, sequence (P50549 whole entry): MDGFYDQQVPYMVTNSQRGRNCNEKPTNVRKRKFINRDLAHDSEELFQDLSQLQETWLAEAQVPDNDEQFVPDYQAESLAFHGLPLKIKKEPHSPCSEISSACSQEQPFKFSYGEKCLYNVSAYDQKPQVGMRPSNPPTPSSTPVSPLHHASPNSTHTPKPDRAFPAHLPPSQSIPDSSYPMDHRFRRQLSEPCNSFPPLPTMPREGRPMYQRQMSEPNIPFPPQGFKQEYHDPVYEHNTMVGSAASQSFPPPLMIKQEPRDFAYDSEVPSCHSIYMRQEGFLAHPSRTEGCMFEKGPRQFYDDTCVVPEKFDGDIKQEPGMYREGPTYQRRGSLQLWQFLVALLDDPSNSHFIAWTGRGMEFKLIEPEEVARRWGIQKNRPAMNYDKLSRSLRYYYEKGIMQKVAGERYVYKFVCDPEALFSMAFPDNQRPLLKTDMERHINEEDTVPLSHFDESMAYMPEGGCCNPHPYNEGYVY
# In short: as §1
sequence,measurement,setting,value
TGGAAA,binding signal,FLI1,"1.09 fold enrichment (6-mer frequency, TF over GST control)"
same,binding signal,ELK1,"1.12 fold enrichment (6-mer frequency, TF over GST control)"
same,binding signal,GABPA,"1.19 fold enrichment (6-mer frequency, TF over GST control)"
same,binding signal,ERG,"1.11 fold enrichment (6-mer frequency, TF over GST control)"
same,binding signal,ELF1,"1.04 fold enrichment (6-mer frequency, TF over GST control)"
same,binding signal,EHF,"1.1 fold enrichment (6-mer frequency, TF over GST control)"
same,binding signal,SPI1,"1.16 fold enrichment (6-mer frequency, TF over GST control)"
same,binding signal,SPIB,"1.17 fold enrichment (6-mer frequency, TF over GST control)"
same,binding signal,ELK3,"1.15 fold enrichment (6-mer frequency, TF over GST control)"
same,binding signal,FEV,"1.03 fold enrichment (6-mer frequency, TF over GST control)"
same,binding signal,ETV5,"1.14 fold enrichment (6-mer frequency, TF over GST control)"
same,binding signal,HSF1,"2.23 fold enrichment (6-mer frequency, TF over GST control)"
same,binding signal,SPIC,"1.17 fold enrichment (6-mer frequency, TF over GST control)"
same,binding signal,ELF4,"1.12 fold enrichment (6-mer frequency, TF over GST control)"
same,binding signal,ELF3,"1.15 fold enrichment (6-mer frequency, TF over GST control)"
same,binding signal,CRX,"1.23 fold enrichment (6-mer frequency, TF over GST control)"
same,binding signal,ETV1,"1.11 fold enrichment (6-mer frequency, TF over GST control)"
